The source of these data is PubChem BioAssay.

A number with no mark means an inactive call. Calls of active or inactive are those of the source. Unless noted, no stated cut-off is given here; in the data, active means inhibition above about 44%; inactive means the rest.

A short description of assay [1]: StAR promoter reporter inhibitors, counter-screen for LRH-1 inverse agonist project, cell-based, luminescence, high throughput (AID 651611; in the data active means inhibition above about 28%). To be noted: StAR promoter luciferase reporter counterscreen, at 3.6 µM, active compounds read high.
For assay [2], the target named is Nuclear receptor subfamily 5 group A member 2 (Homo sapiens) (UniProt O00482). Nature of the assay: LRH-1 (NR5A2) inverse agonists, retest, confirmation, cell-based, luminescence (AID 651613; in the data active means inhibition above about 42%;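 further: HEK293T cells co-transfected with LRH-1 and StAR promoter luciferase reporter; 0% = vehicle wells and 100% = parental cells lacking receptor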). To be noted: cell-based LRH-1 luciferase reporter, inverse agonism; at 3.6 µM; active compounds read high.
Sequence of Nuclear receptor subfamily 5 group A member 2 (Homo sapiens) (O00482 whole entry, looked up): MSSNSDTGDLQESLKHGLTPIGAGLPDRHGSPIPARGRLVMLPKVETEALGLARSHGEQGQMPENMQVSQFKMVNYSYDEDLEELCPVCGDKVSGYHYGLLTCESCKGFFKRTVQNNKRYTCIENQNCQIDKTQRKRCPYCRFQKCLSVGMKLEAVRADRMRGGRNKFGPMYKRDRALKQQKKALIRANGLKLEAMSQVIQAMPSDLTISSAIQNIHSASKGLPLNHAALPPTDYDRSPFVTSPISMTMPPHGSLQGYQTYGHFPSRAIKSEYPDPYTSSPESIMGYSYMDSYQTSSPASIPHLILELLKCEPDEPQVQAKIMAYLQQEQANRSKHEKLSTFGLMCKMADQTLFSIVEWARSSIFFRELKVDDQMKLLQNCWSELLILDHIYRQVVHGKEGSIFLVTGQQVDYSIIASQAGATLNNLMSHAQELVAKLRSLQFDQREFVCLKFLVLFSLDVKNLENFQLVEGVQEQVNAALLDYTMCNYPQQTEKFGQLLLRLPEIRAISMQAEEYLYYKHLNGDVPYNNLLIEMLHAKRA
The target of assay [3] is Steroidogenic factor 1 (Homo sapiens) (UniProt Q13285). Nature of the assay: SF1 (NR5A1) inverse agonists, counter-screen for LRH-1 inverse agonist project, cell-based, luminescence, high throughput (AID 651614).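 Further: cells cotransfected with StAR promoter reporter and SF1 expression vector; 0% = vehicle on cells with receptor and 100% = vehicle on cells lacking receptor.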 To be noted: cell-based SF1 luciferase reporter, at 3.6 µM, active compounds read high.
Sequence of Steroidogenic factor 1 (Homo sapiens) (Q13285 whole entry, looked up, the tested form may be a part): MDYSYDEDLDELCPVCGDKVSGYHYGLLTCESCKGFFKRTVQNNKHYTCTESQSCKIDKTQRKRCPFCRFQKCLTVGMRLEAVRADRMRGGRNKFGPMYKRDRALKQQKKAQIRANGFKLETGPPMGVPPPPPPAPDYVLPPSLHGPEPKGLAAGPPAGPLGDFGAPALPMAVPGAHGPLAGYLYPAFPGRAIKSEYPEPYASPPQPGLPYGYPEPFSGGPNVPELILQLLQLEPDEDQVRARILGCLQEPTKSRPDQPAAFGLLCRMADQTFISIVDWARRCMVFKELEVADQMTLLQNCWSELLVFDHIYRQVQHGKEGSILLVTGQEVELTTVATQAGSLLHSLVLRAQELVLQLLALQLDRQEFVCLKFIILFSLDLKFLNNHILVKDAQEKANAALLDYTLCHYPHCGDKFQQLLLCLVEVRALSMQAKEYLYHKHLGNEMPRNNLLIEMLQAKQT
Assay [4] in a line: VP16 transactivation reporter inhibitors, counter-screen for LRH-1 inverse agonist project, cell-based, luminescence, high throughput (AID 651615; in the data active means inhibition above about 33%). To be noted: Gal4-VP16 luciferase reporter cells, at 3.6 µM, active compounds read high.

Take `Cc1ccsc1CNc1ncnc2ccc(-c3c(C)noc3C)cc12`: the inhibition was 54.5% (active) in assay [1], 37.9% in assay [2], 28.7% in assay [3] and -142% in assay [4].
Turning to `Cc1cc(=O)oc2cc(O)cc(OCc3ccccc3)c12`, the inhibition in assay [1] is 26%; in assay [2] it was 51.7% (active); in assay [3] it was 45.2% (active); in assay [4], -8.41%.
On the same counts, the results for `CCc1ccccc1NC(=O)CSc1nc2n[nH]c(C)c2c(=N)n1-c1cccc(OC)c1` are 16.7%, 38.2%, 19.4% and -17.4%.
On the same counts, the results for `Cc1ccc(NC(=O)CSc2nnc(CCCCCNC(=O)OC(C)(C)C)o2)c(C)c1` are 12.2%, 47.9% (active), 42.7% and 4.4%.
On the same counts, the results for `Cc1ccccc1C(=O)N1CCN(c2ccc(NC(=O)c3ccc([N+](=O)[O-])o3)cc2)CC1` are 25.2%, 64.4% (active), 69.1% (active) and 2.37%.
As to `CCOc1ccc(CCNC(=O)COC(=O)c2cc(=O)[nH]c3ccccc23)cc1OCC`, the inhibition in assay [1] is 8.79%; in assay [2], 53.2% (active); in assay [3], 53.2% (active); in assay [4], -8.43%.
In the case of `O=C(c1ccco1)N1CCCC(N2CCN(c3cccc(C(F)(F)F)c3)CC2)C1` (stereo unspecified), the inhibition is -1.93% in assay [1], 51% (active) in assay [2], 47.7% (active) in assay [3] and 11.1% in assay [4].
On the same counts, the results for `Cc1ccccc1NC(=O)c1ccc([N+](=O)[O-])o1` are 8.33%, 64.8% (active), 57.6% (active) and -16%.
On the same counts, the results for `CCOc1ccc(NC(=O)COC(=O)C2CCC(=O)N2)c([N+](=O)[O-])c1` (stereo unspecified) are 4.31%, 50.5% (active), 43.6% (active) and -7.9%.
